# Data taken from PubChem BioAssay (NCATS).
# Results filed as inconclusive are left out. Activity calls are given as the source filed them. Unless noted, calls follow the shape of the dose curve; as a rule, active = well fitted curve in the direction sought with a large enough effect; inconclusive = small, poorly fitted or top-dose-only effect, or another doubt; inactive = no such curve, though single readings can be large; an effect the other way counts as inactive or inconclusive.
# Experiments:
# [1] = S16 Schwann cell viability assay (CellTiter-Glo assay) (AID 624031);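 also: cellular ATP luminescence as a viability measure; nearly all actives have a fitted effect of over 70% in size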
# How it was run: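 Native S16 rat Schwann cells, 500-750 cells/well in DMEM with 10% FBS, dosed with compound after overnight culture and incubated 24h at 37 degree Celsius/5% CO2. Viability by CellTiter-Glo luminescence; % activity normalized to no-cell wells and DMSO-treated cells.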
# [2] = S16 Schwann cell PMP22 intronic element firefly luciferase assay (AID 624032); also: nearly all actives have a fitted effect of over 30% in size
# How it was run: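 Rat S16 Schwann cells stably carrying firefly luciferase driven by a PMP22 intronic element, in 10% FBS, treated 24 h at 37 C. ONE-Glo luminescence normalized to PTC124 control and DMSO (0%); curves classed by r2, magnitude and activity.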
# [3] = S16 Schwann cell PMP22 intronic element beta-lactamase assay (AID 624044; calls by dose curve; also: nearly all actives have a fitted effect of over 15% in size)
# Source text: Description: Charcot-Marie-Tooth-Association [CMTA] National Center for Advancing Translational Sciences [NCATS] Charcot-Marie-Tooth (CMT) disease was first characterized by Jean-Martin Charcot and Pierre Marie in France and, independently, by Howard Henry Tooth in England in 1886. CMT is one of the most common inherited neurological diseases, affecting approximately 1 in 2,500 Americans. […] The most prevalent type of CMT is known as CMT1A and caused by a duplication of the PMP22 gene which leads to over-expression of this protein. PMP22 is a glycosylated intrinsic membrane protein accounting for 2-5% of the myelin protein content, and its over-expression results in demyelination and subsequently axonal loss. A pair of cellular transcription-based assays was developed in the S16 rat Schwann cell lines (Hai, M., et al., 2002) stably transfected with orthogonal reporters - firefly luciferase (Fluc) and beta-lactamase (beta-Lac) - whose expression is driven by an intronic regulatory element of the PMP22 gene (Jones, E.A., et al., 2011) to recapitulate endogenous expression of PMP22. The current assay employs Blac as a reporter of PMP22 expression. A comprehensive library of approved drugs, the NCGC Pharmaceutical Collection (Huang, R., et al., 2011), was screened in the cross-validating platform of the orthogonal reporter assays to identify drug modulators inhibitory towards PMP22 expression. A set of counter-screens was devised to address non-specific activity of the library. An ATP-dependent CellTiter-Glo assay (developed by Promega Corp) was utilized to control cell viability. In addition, biochemical Fluc enzyme assay was performed to assess direct inhibition of the Fluc enzymatic activity. References Hai, M., Muja, N., DeVries, G.H., Quarles, R.H. and Patel, P.I. Comparative analysis of Schwann cell lines as model systems for myelin gene transcription studies. J Neurosci Res, 2002. 69(4): pp 497-508 Huang, R., Southall, N., Wang, Y., Yasgar A., Shinn P., Jadhav, A. , Nguyen, D.-T. and Austin, C.P., The NCGC pharmaceutical collection: a comprehensive resource of clinically approved drugs enabling repurposing and chemical genomics. Sci Transl Med, 2011. 3(80): p. 80ps16.
# S16 Schwann cell PMP22 intronic element beta-lactamase assay The beta-Lac-expressing S16 cells were seeded in black clear-bottom 1536 well plates at between 500-750 cells/6uL in DMEM medium containing 10% FBS, w/o phenol red. After overnight incubation at 37 degree Celsius/5% C02, 23 nL of compounds or DMSO were delivered to each well using a pin tool, followed by 24h-incubation at 37 degree Celsius/5% C02. Then one microl of LiveBLAzer FRET B/G detection mix (Invitrogen) was added to each well. An EnVision plate reader (PerkinElmer) was used to detect the dual beta-Lac output composed of fluorescence at 460nm for beta-Lac expression and FRET at 535nm for cell viability. The % signal at 535 nm was scaled to a full range of DMSO and zero and then normalized using the maximum response observed in the screen as 100% activity. The % signal at 460nm was normalized to the average readings of potassium clavulanate (a positive control) - treated cells relative to DMSO-treated cells (0% Activity). The concentration-effect curves were then classified based on curve quality (r2), response magnitude and degree of measured activity.
# [4] = system: CP260; assay: qHTS profiling for inhibitors of Plasmodium falciparum proliferation (AID 504749); also: potency is read from the fitted curve at half-maximal effect; nearly all actives have a fitted effect of over 60% in size; conditions: P. falciparum in erythrocytes, SYBR Green DNA, 72 h; series mostly up to 28.7 µM
# How it was run: (§1)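 Each compound contacts P. falciparum-infected red blood cells for 72 h at 37 C; lysis buffer (Tris, EDTA, saponin, Triton X, SYBR Green I) is added and fluorescence measured next morning; values normalized to controls.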
# [5] = system: CP297; assay: as above; conditions: P. falciparum in erythrocytes, SYBR Green DNA, 72 h; series mostly up to 28.7 µM
# How it was run: as §1
# [6] = system: CP315; assay: as above; conditions: P. falciparum in erythrocytes, SYBR Green DNA, 72 h; series mostly up to 28.7 µM
# How it was run: as §1
# [7] = system: ICS; assay: as above; conditions: P. falciparum in erythrocytes, SYBR Green DNA, 72 h; series mostly up to 28.7 µM
# How it was run: as §1
# [8] = system: JCK; assay: as above; conditions: P. falciparum in erythrocytes, SYBR Green DNA, 72 h; series mostly up to 28.7 µM
# How it was run: as §1
structure (smiles),measurement,setting,value
O=C(CC1NCCC[C@H]1O)Cn1cnc2cc(Br)c(Cl)cc2c1=O (stereo partly drawn),outcome,[1],inactive
same,Potency,[2],inactive
same,Potency,[3],inactive
same,Potency,[4],2.51 µM (active)
same,Potency,[5],3.38 µM (active)
same,Potency,[6],3.01 µM (active)
same,Potency,[7],1.12 µM (active)
same,Potency,[8],2.82 µM (active)
